This is a sample that favours compounds with a hit; in the whole collection about 3.5% have one here.
FBW7 activator = human FBW7 E3 ligase activation, primary screen; AID 1259310; AlphaScreen FBW7–phospho-cyclin E peptide binding, activator screen; 650,000 compounds, 0.13% hits; Q969H0; normalized activity (activation), % at 26.1 µM; in the data active means normalized activity above about 1.9%;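 further: purified mutant Fbw7 with reduced substrate affinity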
Target sequence (Q969H0 whole entry, looked up): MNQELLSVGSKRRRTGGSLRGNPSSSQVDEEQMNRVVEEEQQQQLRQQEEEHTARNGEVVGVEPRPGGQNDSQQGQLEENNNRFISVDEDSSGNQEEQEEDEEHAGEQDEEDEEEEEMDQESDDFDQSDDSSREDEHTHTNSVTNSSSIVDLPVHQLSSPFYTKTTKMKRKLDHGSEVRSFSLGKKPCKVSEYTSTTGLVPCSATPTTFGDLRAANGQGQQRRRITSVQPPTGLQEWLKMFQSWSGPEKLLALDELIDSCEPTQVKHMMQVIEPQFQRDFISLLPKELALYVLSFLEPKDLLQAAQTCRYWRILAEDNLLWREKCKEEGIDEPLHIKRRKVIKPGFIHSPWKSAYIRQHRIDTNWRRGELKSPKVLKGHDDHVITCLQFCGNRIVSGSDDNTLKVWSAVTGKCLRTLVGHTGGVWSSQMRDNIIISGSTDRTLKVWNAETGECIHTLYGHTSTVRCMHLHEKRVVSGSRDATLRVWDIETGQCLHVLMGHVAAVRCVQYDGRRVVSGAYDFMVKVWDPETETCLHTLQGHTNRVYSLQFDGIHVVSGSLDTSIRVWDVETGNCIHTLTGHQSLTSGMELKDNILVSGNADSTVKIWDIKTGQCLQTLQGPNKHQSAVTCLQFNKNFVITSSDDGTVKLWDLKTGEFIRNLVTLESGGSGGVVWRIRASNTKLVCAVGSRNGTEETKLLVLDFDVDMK
TEAD-YAP inh = TEAD-YAP interaction inhibition. 640,000 compounds, 1.4% hits. inhibition, % at 9.12 µM. HEK-TIYL cells, TEAD-Gal4/YAP UAS-luciferase luminescence; in the data active means inhibition above about 32%;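 further: 0% = median of test compound wells and 100% = reference inhibitor wells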
MITF inh = blocks human microphthalmia-associated transcription factor; inhibition, % at 2.6 µM; 650,000 compounds, 0.91% hits; AID 1259374; AlphaScreen MITF homodimerization, bead proximity signal; in the data active means inhibition above about 50%;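 further: 0% = vehicle wells with protein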
GPR151 activ = human GPR151 activation. Q8TDV0. PathHunter beta-arrestin GPR151 cells, luminescence. activation, % at 11.2 µM. 650,000 compounds, 1% hits; in the data active means activation above about 4.9%;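 further: 0% = median of compound wells and 100% = cells with positive control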
GPR151 confirm = confirmation of human GPR151 activators. AID 1508609. 6,700 tested, under 10 active. shares compounds with GPR151 activ. GPR151 PathHunter beta-arrestin cells, luminescence, 90 min; % of EA-reagent control over plate median. activation, % at 11.2 µM;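 active means mean percent activation across replicates above the confirmation screen cutoff of 4.91%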
GPR119 counter = activates human GPR119 in a GPR151 counter-screen; shares compounds with GPR151 activ; GPR119 PathHunter beta-arrestin cells, luminescence, 90 min; 0 = compound-well median, 100 = enzyme-acceptor control; AID 1508611; activation, % at 11.2 µM; 6,700 compounds, 0.3% hits;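 active means mean percent activation in the counterscreen above 29.09%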;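 further: counterscreen on off-target GPR119 to flag nonselective hits from the GPR151 activator screen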
Active calls of the source: *; . = not tested or not shown.

SMILES	FBW7 activator	TEAD-YAP inh	MITF inh	GPR151 activ	GPR151 confirm	GPR119 counter
CCCCC/C=C\C/C=C\C/C=C\CCCCCCC(=O)OCC	.	.	4	9.1*	0	4
O=C1CCCC2=C1C(c1ccccc1F)n1c(nc3ccccc31)N2 (stereo not drawn)	0	0	16	9.6*	2	-5
COc1ccc(CN2CCN(C(=O)c3cccc(F)c3)CC2)cc1OC	0	-1	31	0	.	.
Cc1cccc(-c2cc(Nc3ccc(OCCN4CCCCC4)cc3)ncn2)c1	0	22	-5	0	.	.
COc1cccc2c1OC1(CCCCC1)N1N=C(c3ccc(C)o3)CC21 (stereo not drawn)	0	28	-3	-1	.	.
COc1cccn2c(C(=O)N3CCC3)c(C(F)(F)F)nc12	0	17	8	6.2*	1	13
Cc1ccc(S(=O)(=O)N2CCn3cccc3C2c2ccc(F)cc2)cc1 (stereo not drawn)	0	-4	3	0	.	.
Cc1cc(C)cc(NC(=O)C2CC23CCN(C(=O)c2cn[nH]c2)CC3)c1 (stereo not drawn)	0	5	8	0	.	.
COc1ccc(-c2nc(-c3ccccc3)c(-c3ccccc3)[nH]2)c(OC)c1	0	-2	10	0	.	.
OC(COc1ccc2ccccc2c1Cl)Cn1ccnc1 (stereo not drawn)	0	-5	1	5.0*	0	6
Nc1nc(NCc2ccccc2)cc(-c2csc3ccccc23)n1	0	2	8	0	.	.
O=C(O)C(=O)/C=C(\O)c1ccc(Cl)cc1	0	11	3	13*	0	6
COc1ccc([N+](=O)[O-])cc1NC(=O)C(C)N(c1ccc(C)c(C)c1)S(C)(=O)=O (stereo not drawn)	1	9	9	-1	.	.
O=C1C2=C(C(c3ccc(Cl)cc3)=NCCN2)C(c2ccccc2)N1c1ccccc1 (stereo not drawn)	0	-1	13	0	.	.
Cc1cc(C)cc(NC(=O)NC2CCNCC2)c1	0	-1	2	8.2*	0	-3
Cc1cc(C(=O)/C=C/c2ccc(OCC(=O)O)cc2)c(C)s1	0	4	2	6.1*	0	-4
COc1ccc(-c2nc(SCCN3CCCCC3)c3c(=O)n(C)c(=O)n(C)c3n2)cc1OC	0	-3	-5	-1	.	.
CCCCCCCC/C=C\CCCCCC(=O)O	.	.	9	8.7*	0	7
CC(C)(C)CNC(=O)C(=O)Nc1ccc(Cl)c(Cl)c1	0	-61	7	2	.	.
CCOc1cc(NC(=O)c2ccccn2)c(OCC)cc1NC(=O)CC	0	-3	-7	0	.	.
CS(=O)(=O)N1CCN(Cc2ccccc2[N+](=O)[O-])CC1	1	13	11	1	.	.
Cc1ccnc(Nc2ccc(N3CCN(C(=O)C4CCCC4)CC3)nn2)c1	1	6	6	5.1*	0	-2
CN(C)S(=O)(=O)c1cccc(C(=O)n2ncc(C#N)c2N)c1	0	5	-8	5.3*	0	0
N#C/C(=C\c1cc(Cl)ccc1O)c1nc2ccccc2[nH]1	0	-22	8	5.7*	2	8
COc1cc([N+](=O)[O-])c2nccnc2c1	-1	1	0	2	.	.
SMILES	FBW7 activator	TEAD-YAP inh	MITF inh	GPR151 activ	GPR151 confirm	GPR119 counter
CC(C)CC(=O)Nc1nn2c(-c3cccs3)nnc2s1	0	-8	0	5.5*	0	-6
O=C(NCc1noc2ccccc12)NC1CCCCCC1	0	-27	2	-1	.	.
Cc1nc2c(c(=O)[nH]1)CN(Cc1cccc3cccnc13)CC2	0	-13	9	0	.	.
O=C(Cn1c(=O)n(-c2ccccc2)c(=O)c2oc3ccccc3c21)N1CCCCC1	0	-6	5	5.1*	-1	-3
O=[N+]([O-])c1ccc(N2CCN(Cc3c[nH]c4ccccc34)CC2)cc1	0	10	17	-1	.	.
Cc1[nH]n(-c2ccccc2)c(=O)c1/C=N/NC(C)(C)C	-1	0	-17	-1	.	.
Cc1nn(C)c(Cl)c1CN1CCN(C2CCCCC2)C(CCO)C1 (stereo not drawn)	0	8	9	8.9*	0	-1
CCOc1ccc(NC(=O)c2cccnc2)c([N+](=O)[O-])c1	0	46*	0	5.8*	1	8
COc1ccccc1NC(=O)C1CC(=O)OC12CCOC(C)(C)C2 (stereo not drawn)	0	-19	-4	6.5*	0	7
Cc1cc(NS(=O)(=O)c2cc(Br)cnc2N)ccc1Br	0	-5	-1	-1	.	.
COc1cc(/C=C2\N=C(c3ccc(C)cc3)OC2=O)ccc1OCc1ccccc1Cl	0	-6	-1	-1	.	.
O=C(C(=O)N1CCN(Cc2ccc3c(c2)OCO3)CC1)N1CCN(Cc2ccc3c(c2)OCO3)CC1	1	2	-11	-2	.	.
CCCN1CCC(=NNC(=O)c2ccc(Cl)cc2Cl)CC1	0	2	16	4.9*	1	6
CN(C)S(=O)(=O)c1cc([N+](=O)[O-])ccc1N1CCC(C(N)=O)CC1	0	-2	4	0	.	.
COc1ccc(-n2nc(C(=O)NCC(=O)Nc3ccc(OC)c(OC)c3)c3ccccc3c2=O)cc1	0	-6	3	0	.	.
CN(C(=O)CCl)c1nc(-c2ccc(F)cc2)cs1	0	-2	-4	6.1*	0	2
COCCn1c(=NC(=O)CN2C(=O)CCC2=O)sc2cc(Br)ccc21	0	1	0	0	.	.
COc1ccc2nc(NC(=O)CSc3nnc4c5ccccc5n(Cc5ccccc5)c4n3)sc2c1	0	1	-7	-1	.	.
COc1ccc(OC)c(/C=C2\SC(=Nc3ccccc3)NC2=O)c1	0	8	6	0	.	.
CCOC(=O)/C(N=Nc1sc(C(=O)OCC)c(C)c1C(=O)OCC)=C(\O)CCl	0	-5	3	6.7*	1	-3
Cc1nn(C)c(C)c1-c1nccc(NCc2nc3ccccc3[nH]2)n1	0	-3	-4	5.9*	0	-4
NS(=O)(=O)c1ccc(NC(=O)CSc2nc3cc(Cl)ccc3s2)cc1	0	-5	2	6.1*	0	20
Cc1cccn2c(CN[C@@H]3CCCC[C@H]3c3ccccc3)c(C(=O)N3CCOCC3)nc12	0	-3	13	5.0*	1	1
c1ccc(-c2nc(NCc3ccco3)cc(-c3cccnc3)n2)nc1	0	11	-17	1	.	.
CCOc1cccc(CNn2cnnc2)c1OCc1ccccc1	0	2	3	5.5*	1	9

High-throughput results deposited in PubChem by The Scripps Research Institute Molecular Screening Center.
